# Records with an inconclusive call do not appear. Calls of active or inactive are those of the source. The calls were made as follows: active = hit-call score of the fitted dose curve at least 0.9, where 1 is the maximum; inconclusive = response in the unintended direction; inactive = score below 0.9.
# Target: human Peroxisome Proliferator-activated Receptor alpha (PPARa), PPARA (gene 5465) (UniProt Q07869)
# Experiment: ATG_PPARa_TRANS: Attagene TRANS-FACTORIAL HepG2 Assay for human Peroxisome Proliferator-activated Receptor alpha (PPARa) (AID 2283001);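 as to AC50: potency for gain of reporter signal over DMSO so agonist or activator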
# Procedure, shortened: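 Transfected HepG2 cells treated with test chemical for 24 h. RNA isolated, reverse-transcribed with oligo(dT), PCR-amplified, FAM-labelled and HpaI-digested. Fragments sized by capillary electrophoresis; gain-of-signal fit relative to DMSO.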
# Chain of human Peroxisome Proliferator-activated Receptor alpha (PPARa), PPARA (gene 5465) (Q07869 whole entry, looked up): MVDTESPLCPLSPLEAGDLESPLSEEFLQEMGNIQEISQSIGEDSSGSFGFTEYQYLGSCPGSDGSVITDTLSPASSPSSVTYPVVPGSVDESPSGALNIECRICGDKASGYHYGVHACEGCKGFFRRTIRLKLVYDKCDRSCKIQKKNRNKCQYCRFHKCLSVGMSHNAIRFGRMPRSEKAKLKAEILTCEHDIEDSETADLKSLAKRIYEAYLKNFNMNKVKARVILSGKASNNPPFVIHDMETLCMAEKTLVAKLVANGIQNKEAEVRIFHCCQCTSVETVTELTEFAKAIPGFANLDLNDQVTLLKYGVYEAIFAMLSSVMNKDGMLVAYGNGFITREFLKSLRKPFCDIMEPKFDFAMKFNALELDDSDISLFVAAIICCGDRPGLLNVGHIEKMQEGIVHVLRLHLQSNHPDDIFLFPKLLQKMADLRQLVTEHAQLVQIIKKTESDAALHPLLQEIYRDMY
SMILES,outcome,AC50
CC(=O)NS(=O)(=O)c1ccc(N)cc1,inactive,
CCCCCCCCCCOC(C)=O,inactive,
NC(=O)NNC(N)=O,inactive,
Cc1cc(O)c(Cl)c(C)c1Cl,inactive,
O=[N+]([O-])C1(Br)COCOC1,inactive,
CCCCOCCOC(=O)COc1nc(Cl)c(Cl)cc1Cl,inactive,
C=C(C)C(=O)OCCO,inactive,
FC(F)(F)C(=NOCC1OCCO1)c1ccc(Cl)cc1,inactive,
Cc1ccc(C(C)(C)C)cc1,inactive,
OC1OCCOC1O (stereo unspecified),inactive,
CC(C)c1ccc(C#N)cc1,inactive,
O=S(=O)(O)c1ccccc1C=Cc1ccc(-c2ccc(C=Cc3ccccc3S(=O)(=O)O)cc2)cc1,inactive,
CC1=Nc2ccc3ccccc3c2C1(C)C,inactive,
O=C1C=CC(=O)O1,inactive,
COC(=O)c1ccc2cc(C(=O)OC)ccc2c1,inactive,
COc1ccc([C@@H]2CC(=O)c3c(O)cc(O[C@@H]4O[C@H](CO[C@@H]5O[C@@H](C)[C@H](O)[C@@H](O)[C@H]5O)[C@@H](O)[C@H](O)[C@H]4O)cc3O2)cc1OC,inactive,
O=C1CCCC(=O)O1,inactive,
O=C(O)CCCCCCCCCC(=O)O,inactive,
CC1=NN(c2cc(S(=O)(=O)O)ccc2Cl)C(=O)C1N=Nc1ccccc1 (stereo unspecified),inactive,
CC(C)=CC1CC(C)CCO1 (stereo unspecified),inactive,

SMILES,outcome,AC50
COC(F)(F)C(F)(C(F)(F)F)C(F)(F)F,inactive,
Nc1nc2ccccc2[nH]1,inactive,
CC(C)(C)C(=O)C=Cc1ccc(Cl)cc1,,24.7 µM (active)
CC(C)(Oc1ccc(C2CC2(Cl)Cl)cc1)C(=O)O (stereo unspecified),,0.975 µM (active)
Clc1nc2ccccc2s1,inactive,
Cc1ccc2oc(=O)ccc2c1,inactive,
Cc1cc(C)c(C(=O)O)c(C)c1,,33.7 µM (active)
COc1c2ccoc2cc2oc(=O)ccc12,inactive,
CCOC(=O)c1ccc(N(C)C)cc1,inactive,
Cc1ccc(N/N=c2\c(=O)cc/c(=N/Nc3ccc(S(=O)(=O)O)cc3)c2=O)c(C)c1,inactive,
CCCCCCC1(C)CCC(=O)O1 (stereo unspecified),inactive,
NC(CO)(CO)CO,inactive,
OCCN(CCO)c1ccccc1,inactive,
CCC(CO)CO,inactive,
CC(=O)Oc1ccc(C)cc1,inactive,
Cc1cccc(C(=O)O)c1,inactive,
C=CC(=O)OCCC(=O)O,inactive,
O=P(O)(O)Oc1ccccc1,inactive,
O=C1OC(=O)c2cc(Oc3ccc4c(c3)C(=O)OC4=O)ccc21,inactive,
COc1cc(NC(=O)CC(C)=O)c(OC)cc1Cl,inactive,

# Target: human Retinoic Acid Receptor beta (RARb), RARB (gene 5915) (UniProt P10826)
# Experiment: ATG_RARb_TRANS: Attagene TRANS-FACTORIAL HepG2 Assay for human Retinoic Acid Receptor beta (AID 2283004)
# Procedure, shortened: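 HepG2, transient MRTU transfection, NR–Gal4 chimera, 24 h treatment; RT-PCR plus CE fluorescence detection of reporter mRNA; gain of signal vs DMSO.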
# Chain of human Retinoic Acid Receptor beta (RARb), RARB (gene 5915) (P10826 whole entry, looked up): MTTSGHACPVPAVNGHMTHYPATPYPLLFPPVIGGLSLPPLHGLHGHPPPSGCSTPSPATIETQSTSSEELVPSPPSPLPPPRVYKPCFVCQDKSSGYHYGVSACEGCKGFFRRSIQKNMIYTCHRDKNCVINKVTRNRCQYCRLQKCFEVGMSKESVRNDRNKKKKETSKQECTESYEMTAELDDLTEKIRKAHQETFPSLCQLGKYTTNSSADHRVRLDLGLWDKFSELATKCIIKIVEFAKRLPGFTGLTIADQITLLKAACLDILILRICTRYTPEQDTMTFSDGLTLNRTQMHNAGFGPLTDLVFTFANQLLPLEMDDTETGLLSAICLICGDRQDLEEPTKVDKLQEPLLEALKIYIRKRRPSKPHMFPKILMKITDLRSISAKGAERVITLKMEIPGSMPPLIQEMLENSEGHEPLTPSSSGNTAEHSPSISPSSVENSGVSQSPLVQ
row,SMILES,outcome
1,O=[N+]([O-])C1(Br)COCOC1,inactive
2,Cc1ccc(C(C)(C)C)cc1,inactive
3,OC1OCCOC1O (stereo unspecified),inactive
4,O=C1CCCC(=O)O1,inactive
5,COC(F)(F)C(F)(C(F)(F)F)C(F)(F)F,inactive
6,Nc1nc2ccccc2[nH]1,inactive
7,NC(CO)(CO)CO,inactive
8,CCC(CO)CO,inactive
9,CC(=O)Oc1ccc(C)cc1,inactive
10,O=C1OC(=O)c2cc(Oc3ccc4c(c3)C(=O)OC4=O)ccc21,inactive

# Target: Retinoic acid receptor alpha (Homo sapiens) (UniProt P10276)
# Experiment: ATG_RARa_TRANS: Attagene TRANS-FACTORIAL HepG2 Assay for human Retinoic Acid Receptor alpha (RARa) (AID 2283005)
# Procedure, shortened: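 Reporter transcripts, measured by RT-PCR with fluorescent labeling and capillary electrophoresis after 24 h dosing, reflect activity of an exogenous human RARa–GAL4 fusion in transiently transfected HepG2. Fitted for increase relative to DMSO.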
# Chain of Retinoic acid receptor alpha (Homo sapiens) (P10276 whole entry, looked up): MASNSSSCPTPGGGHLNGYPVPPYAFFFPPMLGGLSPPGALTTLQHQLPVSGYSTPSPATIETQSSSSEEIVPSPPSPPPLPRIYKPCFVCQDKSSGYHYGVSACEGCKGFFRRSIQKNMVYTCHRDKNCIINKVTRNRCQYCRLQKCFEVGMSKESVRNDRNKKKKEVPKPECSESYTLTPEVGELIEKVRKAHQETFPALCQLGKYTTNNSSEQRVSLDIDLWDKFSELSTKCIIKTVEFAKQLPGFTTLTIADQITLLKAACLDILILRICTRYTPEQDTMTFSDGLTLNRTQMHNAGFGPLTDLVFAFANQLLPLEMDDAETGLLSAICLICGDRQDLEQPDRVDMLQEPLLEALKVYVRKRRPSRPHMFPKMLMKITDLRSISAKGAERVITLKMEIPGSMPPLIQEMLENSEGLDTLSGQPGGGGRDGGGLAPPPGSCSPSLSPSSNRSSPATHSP
row,SMILES,outcome
1,CC(=O)NS(=O)(=O)c1ccc(N)cc1,inactive
2,NC(=O)NNC(N)=O,inactive
3,CCCCOCCOC(=O)COc1nc(Cl)c(Cl)cc1Cl,inactive
4,CC(C)c1ccc(C#N)cc1,inactive
5,O=S(=O)(O)c1ccccc1C=Cc1ccc(-c2ccc(C=Cc3ccccc3S(=O)(=O)O)cc2)cc1,inactive
6,O=C1C=CC(=O)O1,inactive
7,CC(C)=CC1CC(C)CCO1 (stereo unspecified),inactive
8,CC(C)(Oc1ccc(C2CC2(Cl)Cl)cc1)C(=O)O (stereo unspecified),inactive
9,Clc1nc2ccccc2s1,inactive
10,Cc1ccc2oc(=O)ccc2c1,inactive
11,Cc1cc(C)c(C(=O)O)c(C)c1,inactive
12,OCCN(CCO)c1ccccc1,inactive
13,Cc1cccc(C(=O)O)c1,inactive
14,O=P(O)(O)Oc1ccccc1,inactive

# Target: Peroxisome proliferator-activated receptor gamma (Homo sapiens) (UniProt P37231)
# Experiment: ATG_PPARg_TRANS: Attagene TRANS-FACTORIAL HepG2 Assay for human Peroxisome Proliferator-activated Receptor-gamma (PPARg) (AID 2283007)
# Procedure, shortened: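 Liver-derived HepG2 cells expressing an exogenous NR-Gal4 chimera alongside GAL4-UAS reporter genes; 24 h exposure. Fluorescence of reporter RT-PCR products, separated by capillary electrophoresis, gives mRNA induction relative to DMSO.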
# Chain of Peroxisome proliferator-activated receptor gamma (Homo sapiens) (P37231 whole entry, looked up): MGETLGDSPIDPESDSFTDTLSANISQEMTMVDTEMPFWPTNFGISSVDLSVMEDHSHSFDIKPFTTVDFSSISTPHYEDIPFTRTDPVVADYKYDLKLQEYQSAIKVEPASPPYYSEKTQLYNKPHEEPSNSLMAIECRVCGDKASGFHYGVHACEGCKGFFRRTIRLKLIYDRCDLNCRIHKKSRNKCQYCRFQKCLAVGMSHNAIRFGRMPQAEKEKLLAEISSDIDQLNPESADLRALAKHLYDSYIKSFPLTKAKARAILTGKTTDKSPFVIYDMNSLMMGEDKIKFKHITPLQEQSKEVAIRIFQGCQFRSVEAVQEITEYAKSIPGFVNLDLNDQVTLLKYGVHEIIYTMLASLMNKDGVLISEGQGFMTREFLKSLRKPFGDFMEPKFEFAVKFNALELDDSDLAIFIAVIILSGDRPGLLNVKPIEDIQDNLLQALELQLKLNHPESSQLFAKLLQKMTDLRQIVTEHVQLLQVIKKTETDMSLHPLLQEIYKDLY
SMILES,outcome,AC50
CCCCCCCCCCOC(C)=O,inactive,
Cc1cc(O)c(Cl)c(C)c1Cl,,21.9 µM (active)
O=[N+]([O-])C1(Br)COCOC1,inactive,
CCCCOCCOC(=O)COc1nc(Cl)c(Cl)cc1Cl,,60.1 µM (active)
C=C(C)C(=O)OCCO,inactive,
FC(F)(F)C(=NOCC1OCCO1)c1ccc(Cl)cc1,inactive,
O=S(=O)(O)c1ccccc1C=Cc1ccc(-c2ccc(C=Cc3ccccc3S(=O)(=O)O)cc2)cc1,inactive,
CC1=Nc2ccc3ccccc3c2C1(C)C,,40.5 µM (active)
COC(=O)c1ccc2cc(C(=O)OC)ccc2c1,,26.3 µM (active)
COc1ccc([C@@H]2CC(=O)c3c(O)cc(O[C@@H]4O[C@H](CO[C@@H]5O[C@@H](C)[C@H](O)[C@@H](O)[C@H]5O)[C@@H](O)[C@H](O)[C@H]4O)cc3O2)cc1OC,inactive,
O=C(O)CCCCCCCCCC(=O)O,inactive,
CC1=NN(c2cc(S(=O)(=O)O)ccc2Cl)C(=O)C1N=Nc1ccccc1 (stereo unspecified),inactive,
Nc1nc2ccccc2[nH]1,inactive,
CC(C)(C)C(=O)C=Cc1ccc(Cl)cc1,,26.6 µM (active)
CC(C)(Oc1ccc(C2CC2(Cl)Cl)cc1)C(=O)O (stereo unspecified),,30.6 µM (active)
Clc1nc2ccccc2s1,inactive,
Cc1ccc2oc(=O)ccc2c1,inactive,
Cc1cc(C)c(C(=O)O)c(C)c1,inactive,
COc1c2ccoc2cc2oc(=O)ccc12,inactive,
CCOC(=O)c1ccc(N(C)C)cc1,inactive,
Cc1ccc(N/N=c2\c(=O)cc/c(=N/Nc3ccc(S(=O)(=O)O)cc3)c2=O)c(C)c1,inactive,
CCCCCCC1(C)CCC(=O)O1 (stereo unspecified),inactive,
OCCN(CCO)c1ccccc1,inactive,
CC(=O)Oc1ccc(C)cc1,inactive,
Cc1cccc(C(=O)O)c1,inactive,
C=CC(=O)OCCC(=O)O,inactive,
COc1cc(NC(=O)CC(C)=O)c(OC)cc1Cl,inactive,
